Data as given in the supplement of paper PMC3414501.
Structures can show the parent of a compound that is named as a salt.

Legend:
[1] = test system: S. cerevisiae SK1 pCDA2-eGFP (USY613), sporulating; assay: CDA2-GFP sporulation assay sensitivity score (z-score vs DMSO controls); higher = stronger inhibition of sporulation, active = hit call of the paper;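 further: active if sensitivity score above 5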
[2] = test system: S. cerevisiae NKY1551 his4x/his4B, sporulating; assay: HIS4 meiotic recombination assay sensitivity score (z-score vs DMSO controls); higher = stronger inhibition of sporulation/recombination, active = hit call of the paper;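 further: active if sensitivity score above 5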
[3] = test system: S. cerevisiae AD1-9 (efflux-pump deficient), vegetative growth in YPD; assay: growth sensitivity score (doubling time z-score vs DMSO controls); higher = slower growth, strongly negative scores also mark growth inhibition (complete suppression), active = hit call of the paper
How it was run: (§1)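 Rich medium in microtiter plates was seeded with Saccharomyces cerevisiae strains BY4741 and AD1-9 at an OD600 of 0.065, and compounds were added as a 1:100 dilution of DMSO stock. A Tecan GENios reader recorded optical density every 15 min for 24 hours, with eight solvent-only wells in each experiment. Average doubling time was the time to reach a set generation point divided by generation number. The growth sensitivity score was the compound mean minus the solvent-only mean, divided by the solvent-only standard deviation.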

[4] = test system: S. cerevisiae BY4741 (wild-type), vegetative growth in YPD; assay: as above
How it was run: as §1

SMILES	CDA2-GFP sporulation assay sensitivity score [1]	HIS4 meiotic recombination assay sensitivity score [2]	growth sensitivity score [3]	growth sensitivity score [4]
Clc1cccc(Cl)c1NC1=NCCN1 [Clonidine] (stock concentration (mM, diluted 1:100): 10)	-1.29 (inactive)	-0.25 (inactive)	-1.44 (inactive)	-1.97 (inactive)
CN(C)CCC=C1c2ccccc2COc2ccccc21 [Doxepin] (stock concentration (mM, diluted 1:100): 10)	18.2 (active)	3.87 (inactive)	5.43 (active)	1.16 (inactive)
N#Cc1ccc(C(c2ccc(C#N)cc2)n2cncn2)cc1 [Letrozol] (stock concentration (mM, diluted 1:100): 10)	1.08 (inactive)	-0.01 (inactive)	20.4 (active)	-0.45 (inactive)
CCOC(=O)[C@H](CCc1ccccc1)N[C@H]1CCc2ccccc2N(CC(=O)O)C1=O [Benazepril hydrochloride] (stock concentration (mM, diluted 1:100): 9.2)	-1.49 (inactive)	0.2 (inactive)	1.33 (inactive)	1.72 (inactive)
CC(C)C[C@H](NC(=O)[C@@H](O)[C@H](N)Cc1ccccc1)C(=O)O [Bestatin] (stock concentration (mM, diluted 1:100): 10)	-0.06 (inactive)	-1.06 (inactive)	-1.24 (inactive)	-1.14 (inactive)
CNS(=O)(=O)Cc1ccc2[nH]cc(CCN(C)C)c2c1 [Sumatriptan succinate] (stock concentration (mM, diluted 1:100): 7.2)	-0.43 (inactive)	-0.69 (inactive)	0.45 (inactive)	-1.56 (inactive)
CC(=O)O[C@H]1C[C@@H]2CC[C@@H]3[C@H](CC[C@@]4(C)[C@H]3C[C@H]([N+]3(C)CCCCC3)[C@@H]4OC(C)=O)[C@@]2(C)C[C@@H]1N1CCCCC1 [Vecuronium bromide] (stock concentration (mM, diluted 1:100): 10)	1.32 (inactive)	-1.64 (inactive)	-5.36	0.21 (inactive)
COc1nc(C)nc(Cl)c1NC1=NCCN1 [Moxonidine hydrochloride] (stock concentration (mM, diluted 1:100): 9.2)	0.6 (inactive)	-0.58 (inactive)	-1.22 (inactive)	0.19 (inactive)
Cc1c(OCC(F)(F)F)ccnc1C[S+]([O-])c1nc2ccccc2[nH]1 (stereo not drawn) [Lansoprazole] (stock concentration (mM, diluted 1:100): 10.1)	14.2 (inactive)	1.42 (inactive)	2.67 (active)	1.37 (inactive)
COc1cccc2c1C(=O)c1c(O)c3c(c(O)c1C2=O)C[C@@](O)(C(=O)CO)C[C@@H]3O[C@H]1C[C@H](N)[C@H](O)[C@H](C)O1 [Doxorubicin hydrochloride] (stock concentration (mM, diluted 1:100): 9.4)	0.3 (inactive)	-0.73 (inactive)	83.6 (active)	51 (active)
COCCCOc1ccnc(C[S+]([O-])c2nc3ccccc3[nH]2)c1C (stereo not drawn) [Rabeprazole] (stock concentration (mM, diluted 1:100): 10.6)	11.4 (active)	3.07 (inactive)	31.5 (active)	12.2 (active)
CCOC(=O)[C@@]1(CCCCCCOc2ccc(Cl)cc2)CO1 [Etomoxir] (stock concentration (mM, diluted 1:100): 10)	5.49 (inactive)	-1.14 (inactive)	8.16 (active)	1.54 (inactive)
CN(C)CCc1c[nH]c2ccc(C[C@H]3COC(=O)N3)cc12 [Zolmitriptan] (stock concentration (mM, diluted 1:100): 10)	-0.81 (inactive)	0.22 (inactive)	-1.29 (inactive)	-0.77 (inactive)
C#C[C@]1(O)CC[C@H]2[C@@H]3CCC4=CC(=O)CC[C@@H]4[C@H]3CC[C@@]21CC [Levonorgestrel] (stock concentration (mM, diluted 1:100): 10)	0.19 (inactive)	-2.79 (inactive)	-0.41 (inactive)	0.89 (inactive)
O=C1CC2(CCCC2)CC(=O)N1CCNCC1COc2ccccc2O1 (stereo not drawn) (stock concentration (mM, diluted 1:100): 10)	19.1 (active)	-0.57 (inactive)	3.73 (active)	1.45 (inactive)
CC(N/C(=N\C#N)Nc1ccncc1)C(C)(C)C (stereo not drawn) [Pinacidil monohydrate] (stock concentration (mM, diluted 1:100): 10)	1.62 (inactive)	-1.38 (inactive)	-0.96 (inactive)	1.52 (inactive)
COc1cc(CNC(=O)CCCC/C=C/C(C)C)ccc1O [Capsaicin] (stock concentration (mM, diluted 1:100): 10)	-1.12 (inactive)	2.12 (inactive)	25.8 (active)	3.2 (active)
